Bioassay records deposited in PubChem BioAssay by National Center for Advancing Translational Sciences (NCATS).
Only some compounds are listed: those with a hit (about 7.1% of all), similar ones and a draw of the others.
ELG1 genotoxic – qHTS screen for small molecules that induce genotoxicity in human embryonic kidney (HEK293T) cells expressing luciferase-tagged ELG1. HEK293T ELG1-luciferase reporter, luminescence, 16 h. Potency, µM (series often up to 46 µM), for the others: at the top dose activity change, positive = activation, most hits filed as activators. hit rate 1.3% among 330,000; further: % of control where 0% means no effect; nearly all actives have a fitted effect of over 60% in size
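Cells (2,000/well) expressing the ELG1-luciferase fusion are dosed by pin tool and kept 16 hr at 37 °C, 5% CO2. Signal comes from ONE-Glo luciferase reagent after 30 min at room temperature.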
p53 reactivator – qHTS assay for re-activators of p53 using a Luc reporter; H1299 p53-A138V BP100-luciferase reporter, luminescence, 24 h; Potency, µM (series often up to 92.2 µM), without a hit: at the highest dose activity change, positive = activation, actives largely listed as activators; hit rate 0.063% among 320,000; AID 504706, 2011; further: % of control where 0% means no effect; nearly all actives have a fitted effect of over 45% in size
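p53-null H1299 cells stably carrying temperature-sensitive p53-A138V and a BP100-luciferase reporter were pinned with compounds (4-point, 1:5 series) and held 24 hrs at 37 deg C. Luminescence was read 10 min after detection reagent.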
ELG1 repair inh – qHTS screen for small molecules that inhibit ELG1-dependent DNA repair in human embryonic kidney (HEK293T) cells expressing luciferase-tagged ELG1. Potency, µM (titrated, usually from 46.1 µM), for inactives: top-dose activity change, negative = inhibition, hits mostly inhibitors. HEK293T ELG1-luciferase reporter, luminescence, 16 h; DNA damage induced by 5-fluorouridine. hit rate 2.3% among 330,000; further: on the % scale 0 is the no-effect control and ±100 the full control effect; nearly all actives have a fitted effect of over 55% in size
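5-Fluorouridine DNA damage + compound/DMSO, 2,000 cells/well, 16 h, 37 °C/5% CO2. ONE-Glo, 30 min RT, luminescence. Readout = decrease in reporter signal.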
SW480 rerep – A quantitative high throughput screen for small molecules that induce DNA re-replication in SW480 colon adenocarcinoma cells; Potency, µM (top dose mostly 46.1 µM), for inactives: at the highest dose re-replication activation, hits mostly activators; SW480 DNA re-replication, Hoechst DNA content imaging, 48 h; hit rate 1.8% among 340,000; further: % of control where 0% means no effect; nearly all actives have a fitted effect of over 55% in size
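Per well, 250 cells were exposed to pinned compound for 48 hr. Nuclear DNA was visualised with Hoechst (40 min, 37 C) and total object intensity recorded by fluorescence scanning.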
MCF10A rerep – A quantitative high throughput screen for small molecules that induce DNA re-replication in MCF 10a normal breast cells | MCF 10A DNA re-replication, Hoechst nuclear intensity, 48 h | Potency, µM (highest dose often 46.1 µM), for inactives: top-dose activity, positive = re-replication, usual class: activators | hit rate 2.9% among 350,000; further: % of control where 0% means no effect; nearly all actives have a fitted effect of over 50% in size
AT treatment – qHTS Assay for Identifying a Potential Treatment of Ataxia-Telangiectasia; Potency, µM (top dose mostly 57.5 µM), for the others: at the highest dose activation, actives largely listed as activators; F2112 A-T fibroblasts, KAP-1 phosphorylation AlphaLISA; neocarzinostatin DNA damage 30 min before lysis; AID 485349, 2010; hit rate 0.19% among 320,000; further: % of control where 0% means no effect; nearly all actives have a fitted effect of over 45% in size
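ATM-like activity read as KAP-1 phosphorylation via AlphaLISA donor/acceptor antibody pairs after lysis and 6 hr at 25C. Cells were ATM-null patient fibroblasts (F2112, hTERT), dosed 60 min, then exposed to the DSB inducer NCS for 30 min.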
ELG1 FLuc counter – qHTS screen for small molecules that inhibit ELG1-dependent DNA repair: Hit Confirmation in Cell-Based Luciferin Assay. shares compounds with ELG1 repair inh. Potency, µM (titrated, usually from 46.1 µM), for the others: at the highest dose activity change, negative = inhibition, actives largely listed as inhibitors. hit rate 3% among 350. cell-free firefly luciferase luminescence counter-screen, ViewLux; further: on the % scale 0 is the no-effect control and ±100 the full control effect
ELG1 Luc conf – HTS assay for small molecules that inhibit ELG1-dependent DNA repair in human embryonic kidney (HEK293T) cells expressing luciferase-tagged ELG1: Hit Confirmation. shares compounds with ELG1 repair inh. HEK293T ELG1-luciferase levels, luminescence; cells co-treated with 5-fluorouridine. Potency, µM (highest dose often 46.1 µM), for the others: at the top dose activity change, negative = inhibition, actives largely listed as inhibitors. hit rate 68% among 670. AID 624248, 2012; further: on the % scale 0 is the no-effect control and ±100 the full control effect; nearly all actives have a fitted effect of over 55% in size
ELG1-Luc MMS – confirmation of human ELG1 repair inhibitors, MMS stimulated; shares compounds with ELG1 repair inh; hit rate 53% among 670; AID 624249; Potency, µM (series often up to 46.1 µM), inactives show at the top dose activity change, negative = inhibition, actives largely listed as inhibitors; HEK293T luciferase-tagged ELG1 level, MMS stimulated; further: on the % scale 0 is the no-effect control and ±100 the full control effect; nearly all actives have a fitted effect of over 60% in size
ELG1 5FU viab – qHTS screen for small molecules that inhibit ELG1-dependent DNA repair: Hit Confirmation with 5FU Viability | shares compounds with ELG1 repair inh | cell viability with 5-FU, ELG1-dependent repair | AID 624250, 2012 | Potency, µM (series often up to 46.1 µM), inactives show top-dose activity change, negative = viability loss, usual class: cytotoxic | 670 tested, under 10 active;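 further: ELG1-luc HEK293T cells cotreated with 5-fluorouridine at 10 µM final; viability measured 16 h after compound addition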
ELG1 MMS cell – qHTS screen for small molecules that inhibit ELG1-dependent DNA repair: Hit Confirmation with MMS Viability; shares compounds with ELG1 repair inh; Cell viability with MMS, ELG1-dependent DNA repair; Potency, µM (top dose mostly 46.1 µM), for the others: at the top dose activity change, negative = viability loss, usual class: cytotoxic; hit rate 33% among 670;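 further: ELG1-luc HEK293T cells co-treated with 10 µM MMS; viability read 16 h after compound addition; on the % scale 0 is the no-effect control and ±100 the full control effect; nearly all actives have a fitted effect of over 60% in size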
Cell viab unstim – qHTS screen for small molecules that inhibit ELG1-dependent DNA repair: Hit Confirmation with Unstimulated Viability Assay; shares compounds with ELG1 repair inh; cell viability counter-screen, unstimulated, luminescence; Potency, µM (highest dose often 45.9 µM), for the others: at the top dose activity change, negative = loss of viability, usual class: cytotoxic; hit rate 8% among 900; AID 624252, 2012;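 further: compound exposure lasted 16 hours before reading; on the % scale 0 is the no-effect control and ±100 the full control effect; nearly all actives have a fitted effect of over 55% in size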
FLuc biochem – qHTS screen for small molecules that inhibit ELG1-dependent DNA repair: Hit Confirmation in Biochemical Luciferin Assay; shares compounds with ELG1 repair inh; purified firefly luciferase, luminescence counter-screen; Potency, µM (titrated, usually from 57.5 µM), without a hit: top-dose activity, negative = inhibition, most hits filed as inhibitors; hit rate 10% among 350; further: on the % scale 0 is the no-effect control and ±100 the full control effect
Active calls of the source: *; ? = inconclusive; nt = not tested or not shown; [ ] = another dose, or the depositor's remark. The call rests on the fitted dose curve; in most records, active means well fitted curve in the direction sought with a large enough effect; inconclusive means small, poorly fitted or top-dose-only effect, or another doubt; inactive means no such curve, though single readings can be large; an effect the other way counts as inactive or inconclusive. Potency means the concentration at half of the fitted maximal effect.

SMILES | ELG1 genotoxic | p53 reactivator | ELG1 repair inh | SW480 rerep | MCF10A rerep | AT treatment | ELG1 Luc conf | ELG1-Luc MMS | ELG1 5FU viab | ELG1 MMS cell | Cell viab unstim | others
COc1nc(Nc2nc3ccccc3c(=O)[nH]2)nc2ccc(C)cc12 | -8.1% | 31.4% | 4.61µM* | 4.61µM* | ? | 13.6% | 2.23µM* | 3.15µM* | ? | 7.1% | -4.8%
COc1ccccc1NC(=O)N(Cc1ccco1)Cc1cc2ccc(C)c(C)c2[nH]c1=O | -24.4% | -2.9% | 8.2µM* | 18.4µM* | 7.31µM* | -6.5% | 3.97µM* | ? | 3.8% | ? | ? | ELG1 FLuc counter=10.0%;FLuc biochem=-17.4%
O=C(NC1CCN(C(=O)N2c3ccccc3Sc3ccccc32)CC1)c1ccco1 | -27.3% | -4.1% | 23.1µM* | ? | ? | 2.6% | nt | nt | nt | nt | nt
CC1CN(C(=O)COC(=O)/C=C/c2cccc([N+](=O)[O-])c2)CC(C)O1 (stereo unspecified) | -6.2% | 21.4% | 1.46µM* | 3.6% | 2.4% | 9.3% | -16.6% | ? | -4.8% | ? | ?
CC(C)N1CCN(C(=O)C2CCC(=O)N(CCc3cccc(F)c3)C2)CC1 (stereo unspecified) | 1.8% | nt | ? | -0.2% | -5.4% | -2.6% | nt | nt | nt | nt | nt
CCOC(=O)c1c(NC(=O)CCC(=O)N(CC)CC)sc2c1CC(C)(C)OC2 | -6.7% | -3.3% | ? | ? | -0.9% | 7.7% | nt | nt | nt | nt | nt
CCc1noc(C)c1C(=O)NNC(=O)COc1ccc(C)cc1 | 1.2% | 0.4% | -2.5% | ? | ? | 3.6% | nt | nt | nt | nt | nt
Cc1ccc(S(=O)(=O)NC2CC(C)(C)NC(C)(C)C2)cc1C | -0.9% | nt | 0.4% | -12.4%[1.84 µM] | -12.1% | -5.6% | nt | nt | nt | nt | nt
Clc1ccc(-c2nc(N3CCOCC3)nc3ccccc23)cc1 | -1.9% | nt | 16.2% | 17.3% | 21.8% | 32.8% | nt | nt | nt | nt | nt
O=C(COC(=O)c1cc(-c2cccs2)nc2ccccc12)NCc1ccco1 | -4.9% | -2.4% | -5.6% | -18.4% | -2.4% | 12.7% | nt | nt | nt | nt | nt
O=C(Nc1ccccc1)c1nc[nH]c1C(=O)NCCCNC(=O)c1[nH]cnc1C(=O)Nc1ccccc1 | -5.7% | -2.5% | 2.91µM* | -15.1% | ? | -1.7% | 3.97µM* | 11.2µM* | ? | -0.7% | -11.2%
COc1ccc(C(=O)c2ccc(Br)cc2)cc1 | 0.5% | -11.8% | 1.16µM* | -3.0% | -1.0% | 5.2% | 43.4% | 0.0% | 2.2% | -16.7% | 6.6%
COc1cc2[nH]c(=O)n(CCCCCC(=O)N3CCN(c4ccccc4)CC3)c(=O)c2cc1OC | -33.6% | -16.2% | 16.4µM* | 3.8% | 24.8% | -9.9% | 12.6µM* | 15.8µM* | 8.1% | ? | ? | ELG1 FLuc counter=?;FLuc biochem=-17.7%
NC(=O)c1c(NC(=O)c2ccccc2)sc2c1CCN(Cc1ccccc1)C2 | 13.3% | nt | ? | ? | ? | 0.5% | nt | nt | nt | nt | nt
Cc1ccc(-c2cc(C(F)F)n3ncc(C(=O)Nc4c(C)nn(Cc5c(Cl)cccc5Cl)c4C)c3n2)cc1 | 3.9% | -2.4% | 4.61µM* | 1.4% | ? | -1.9% | 3.97µM* | 6.1% | ? | 2.0% | -4.6% | ELG1 FLuc counter=-4.2%;FLuc biochem=-5.1%
COc1ccc2nc(C)cc(SCC(=O)N/N=C/c3ccccc3)c2c1 | -1.1% | -6.1% | -14.4% | -6.4% | 3.4% | -5.0% | nt | nt | nt | nt | nt
Cn1cnc2c(F)c(Nc3ccc(Br)cc3Cl)c(C(=O)NOCCO)cc21 | nt | nt | nt | nt | nt | nt | nt | nt | nt | nt | -24.9%
N#Cc1ccccc1S(=O)(=O)N1CCN(CC(=O)Nc2ccccc2C(=O)NC2CC2)CC1 | -6.6% | -9.7% | ? | -13.8% | 1.9% | -4.2% | nt | nt | nt | nt | nt
O=C(CCc1nnc2n(Cc3ccc(Cl)cc3)c(=O)c3ccccc3n12)N1CCN(c2ccccn2)CC1 | 0.4%[9.26 µM] | -6.4% | 3.66µM* | 1.4% | -2.5% | -7.3% | 6.28µM* | 22.3µM* | ? | ? | -10.3%
O=C1NC[C@H](c2ccccc2)OC(=O)[C@H](Cc2ccc(F)cc2)C/C=C\C[C@H]1CC(=O)N(CCO)Cc1ccccc1 | -13.5% | -6.3% | 1.3µM* | -7.8% | ? | -5.5% | 5.6µM* | 2.81µM* | ? | ? | ?
CC(=O)NC1C(c2nc3ccccc3s2)=C(c2ccccc2)C(=O)N1c1ccc(C)cc1 (stereo unspecified) | 5.2% | 11.2% | ? | ? | 7.5% | nt | nt | nt | nt | nt | nt
COc1cc(C2c3[nH]c4ccccc4c3C[C@H]3C(=O)N(C4CC4)CC(=O)N23)ccc1OC(C)C (stereo partly specified) | 4.3% | -10.3% | ? | 1.5% | 10.1% | 0.0% | nt | nt | nt | nt | nt
